PubChem BioAssay (Tox21)
Records with an inconclusive call do not appear. A call without a number means that no potency is given here. A number with no mark means an inactive call. Activity calls are given as the source filed them. Calls come from the whole dose curve.

Assay: p53 small molecule agonists, cell-based qHTS assay with rat liver microsomes: qHTS cell viability counter screen (AID 1963580); note: nearly all actives have a fitted effect of over 45% in size
Conditions: p53RE-bla HCT-116 + rat microsomes, ATP viability, 16 h; series mostly up to 66 µM; activity change, negative = cytotoxicity: at the top concentration
Description: National Center for Advancing Translational Sciences [NCATS]
Division of Preclinical Innovation [DPI]
U.S. Environmental Protection Agency [EPA]
National Institutes of Environmental Health Sciences [NIEHS]
National Toxicology Program [NTP]
U.S. Food and Drug Administration [FDA]
p53, a tumor suppressor protein, is activated following cellular insult, including DNA damage and other cellular stresses. The activation of p53 regulates cell fate by inducing DNA repair, cell cycle arrest, apoptosis, or cellular senescence. The activation of p53, therefore, is a good indicator of DNA damage and other cellular stresses. The CellSensor p53RE-bla HCT-116 cell line contains a stably integrated beta-lactamase reporter gene under control of the p53 response elements. The activation of the reporter gene under culture conditions can be detected by fluorescence intensity. This cell line was used to screen the Tox21 10K compound library in the condition of presence of rat liver microsomes and to identify agonists that activate the p53 signaling pathway after in vitro metabolic activation (Ooka et al., Archive of Toxicology 96:1975-1987, 2022). The cytotoxicity of the Tox21 compound library against the p53 RE-bla HCT-116 cell line was tested in parallel by measuring the intra cellular ATP content in the same wells.
Tox21 Assay Protocol Summary:
The p53RE-bla cells were dispensed at 4,000cells/3ul/well in 1536-well black-clear bottom plates. After the assay plates were incubated at 37 C, 5% CO2 incubator for 5 hours, 23 nL of compounds dissolved in DMSO, positive controls or DMSO only was transferred to the assay plate. Following compound addition, 3 uL of rat liver microsomes (Molecular Toxicology, Boone, NC) at final concentration of 0.5 mg/mL and 1uL of B-Nicotinamide adenine dinucleotide 2'-phosphate (NADPH) at final concentration of 0.5 mg/mL were transferred to the assay plate. The plates were incubated at 37 C for 16 hours. 1 uL of LiveBLAzer detection mixture was added to each well and the plates were incubated at room temperature in the dark for 2 h. Fluorescence intensity at 460 and 530 nm emission and 405 nm excitation were measured by an Envision plate reader. For cell viability readout that measures cytotoxicity, 4 ul/well of CellTiter-Glo reagent was added into the assay plates using a Flying Reagent Dispenser. After 30 min incubation at room temperature, the luminescence intensity in the plates was measured using a ViewLux plate reader.
For `OC[C@@H](O)[C@@H](O)[C@H](O)[C@H](O)CO`, the Potency was “inactive”.
In the case of `CC(C)CC(=O)CC(C)CC(C)C` (stereo not given), the Potency is reported as “inactive”.
In the case of `C1CNCCN1`, the Potency is reported as “inactive”.
In the case of `NNCCc1ccccc1`, the Potency is reported as “inactive”.
With `O=c1[nH]cnc2c1ncn2[C@H]1CC[C@@H](CO)O1` the Potency was “inactive”.
With `O=C1C(N(CO)C(=O)NCO)N(CO)C(=O)N1CO` (stereo not given) the Potency was “inactive”.
In the case of `CC1=C(/C=C/C(C)=C/C=C/C(C)=C/C(=O)O)C(C)(C)CCC1`, the Potency is reported as “inactive”.
For `O=C(O)CS`, the Potency was “inactive”.
With `CCCCCCCCC(=O)O` the Potency was “inactive”.
With `O=CCCCC=O` the Potency was “inactive”.
In the case of `CCCCC(CC)COC(=O)/C=C\C(=O)OCC(CC)CCCC` (stereo not given), the “activity change, negative = cytotoxicity” value is reported as 0.509%.
With `Cc1ccc(C)c(O)c1` the Potency was “inactive”.
With `C=CC(C)(C)C` the Potency was “inactive”.
For `CC(C)Cc1ccccc1`, the Potency was “inactive”.
In the case of `O=c1[nH]nnc2ccccc12`, the Potency is reported as “inactive”.
For `CC1Cc2ccccc2N1NC(=O)c1ccc(Cl)c(S(N)(=O)=O)c1` (stereo not given), the Potency was “inactive”.
With `CCCCCCCCCCCC(=O)OC` the Potency was “inactive”.
For `CC(=O)c1ccccc1`, the Potency was “inactive”.
In the case of `O=S1(=O)CC=CC1`, the Potency is reported as “inactive”.
With `CN1CCC[C@H]1c1cccnc1` the Potency was “inactive”.
For `C[C@@H](O)[C@H]1C(=O)N2C(C(=O)O)=C(S[C@@H]3CN[C@H](C(=O)N(C)C)C3)[C@H](C)[C@H]12`, the Potency was “inactive”.
For `O=C1c2c(O)cccc2Cc2cccc(O)c21`, the Potency was “inactive”.
With `Clc1ccc(Sc2cc(Cl)c(Cl)cc2Cl)cc1` the Potency was “inactive”.
With `O=c1cc[nH]c(=O)[nH]1` the Potency was “inactive”.
For `CC(C)=CCC/C(C)=C/C=O`, the Potency was “inactive”.
For `COC(=O)c1ccccc1`, the Potency was “inactive”.
For `CC1=C(C)S(=O)(=O)CCS1(=O)=O`, the Potency was “inactive”.
In the case of `CCCCCCO`, the Potency is reported as “inactive”.
In the case of `CCCCC1(COC(=O)CCC(=O)O)C(=O)N(c2ccccc2)N(c2ccccc2)C1=O`, the Potency is reported as “inactive”.
For `CC1=CC[C@H]2C[C@@H]1C2(C)C`, the Potency was “inactive”.
In the case of `CC(O)COCC(C)O` (stereo not given), the Potency is reported as “inactive”.
In the case of `ClC1=C(Cl)C(Cl)(Cl)C(Cl)=C1Cl`, the Potency is reported as “inactive”.
In the case of `CCCCCCCCCCCC[N+](C)(C)C`, the Potency is reported as “inactive”.
For `C=CC(C)CCCC(C)(C)O` (stereo not given), the Potency was “inactive”.
With `C#C[C@]1(O)CC[C@H]2[C@@H]3CCc4cc(O)ccc4[C@H]3CC[C@@]21C` the Potency was “inactive”.
For `C=C(C)C(=O)OCCCCCC`, the Potency was “inactive”.
In the case of `O=C1CCCCCCCCCCCN1`, the Potency is reported as “inactive”.
In the case of `CCCCCCCCCCC(CO)CCCCCCCC` (stereo not given), the Potency is reported as “inactive”.
With `CCOC(=O)C(C#N)=C(c1ccccc1)c1ccccc1` the Potency was “inactive”.
For `Cc1cc(=O)oc2cc(O)ccc12`, the Potency was “inactive”.
